For 37 compounds, mitochondrial superoxide results are on record in the supplement of paper PMC7393113.

Where a name gives a salt, the structure may show the parent alone. ± gives the standard deviation of the averaged measurements.

The subject of this experiment is iBMDM (immortalised mouse bone-marrow-derived macrophages), LPS-stimulated. Nature of the experiment: mitochondrial superoxide (MitoSOX fluorescence) fold increase over unstimulated control; higher = more LPS-induced mitochondrial ROS (less inhibition). To be noted: inhibitor concentration: 500 nM; LPS: 100 ng/ml; time after LPS: 4 h. In a few lines:
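Cells were immortalised mouse bone-marrow-derived macrophages, plated in triplicate and switched to phenol-red-free 1% FCS/DMEM for 20 h. Kinase inhibitors (500 nM, 30 min) preceded MitoSox loading (1 μM, 10 min) and LPS addition (100 ng/ml), with 510/580 nm fluorescence read every 60 min for 4 h. Mitochondrial superoxide is reported as averaged fold induction over untreated macrophages.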
With `Cc1cc(Nc2cc(N3CCN(C)CC3)nc(Sc3ccc(NC(=O)C4CC4)cc3)n2)n[nH]1` [VX-680 (Tozasertib, MK-0457)], the mitochondrial superoxide came out at 1.73 ± 0.033.

As for `CC(C)n1nc(-c2ccc3oc(N)nc3c2)c2c(N)ncnc21`, the mitochondrial superoxide worked out at 1.78 ± 0.051.

As to `CC(C)(O)CC(=O)NCCn1ccc2ncnc(Nc3ccc(Oc4cccc(C(F)(F)F)c4)c(Cl)c3)c21`, the mitochondrial superoxide worked out at 1.62 ± 0.14.

In the case of `CCN(CCO)CCCOc1ccc2c(Nc3cc(CC(=O)Nc4cccc(F)c4)[nH]n3)ncnc2c1` [Barasertib (AZD1152-HQPA)], the mitochondrial superoxide was found to be 1.44 ± 0.13.

Take `CC(C)(C)c1cc(/C=C(\C#N)C(N)=S)cc(C(C)(C)C)c1O` [Tyrphostin AG 879]: the mitochondrial superoxide came out at 1.61 ± 0.037.

As to `COc1cc2ncnc(Oc3cccc(NC(=O)Nc4cc(C(C)(C)C(F)(F)F)on4)c3)c2cc1OC`, the mitochondrial superoxide came out at 1.59 ± 0.025.

`CN1CCC(CNc2ccc3ncc(-c4cccc(OC(F)(F)F)c4)n3n2)CC1` [SGI-1776 free base] displayed a mitochondrial superoxide of 1.33 ± 0.071.

Take `CCN(CC)CCCCNc1ncc2cc(-c3cc(OC)cc(OC)c3)c(NC(=O)NC(C)(C)C)nc2n1`: the mitochondrial superoxide is 1.12 ± 0.045.

For `COc1cc2c(Oc3ccc4[nH]c(C)cc4c3F)ncnc2cc1OCCCN1CCCC1` [Cediranib (AZD2171)], the mitochondrial superoxide was found to be 1.78 ± 0.081.

In turn, `Nc1ncnc2c1c(-c1cnc3[nH]ccc3c1)nn2C1CCCC1` yielded a mitochondrial superoxide of 1.57 ± 0.058.

Take `COc1ccc2c(c1)c(C1=C(c3c[nH]c4ccccc34)C(=O)NC1=O)cn2CCCN(C)C`: the mitochondrial superoxide was 1.36 ± 0.042.

In turn, `COc1cc2nccc(Oc3ccc(NC(=O)C4(C(=O)Nc5ccc(F)cc5)CC4)cc3)c2cc1OC` came in with a mitochondrial superoxide of 1.51 ± 0.029.

`C#Cc1cccc(Nc2ncnc3cc(OCCOC)c(OCCOC)cc23)c1` [Erlotinib HCl (OSI-744)] registered a mitochondrial superoxide of 1.76 ± 0.048.

The compound `Nc1ncnc2c1c(-c1cccc(OCc3ccccc3)c1)cn2C1CC(CN2CCCC2)C1` (configuration not stated) came in with a mitochondrial superoxide of 1.62 ± 0.21.

In turn, `O=C(Nc1ccc(-c2ccnc(Nc3ccc(N4CCOCC4)cc3)n2)cc1)C1CCCN1` (configuration not stated) displayed a mitochondrial superoxide of 1.3 ± 0.068.

In turn, `NC1(c2ccc(-c3nc4ccn5c(=O)[nH]nc5c4cc3-c3ccccc3)cc2)CCC1` displayed a mitochondrial superoxide of 1.47 ± 0.14.

`CNC(=O)c1cc(COc2nnc(Nc3ccc(Cl)cc3)c3ccoc23)ccn1` [Telatinib] showed a mitochondrial superoxide of 1.38 ± 0.11.

Take `Cc1csc(-c2nnc(Nc3ccc(Oc4ncccc4-c4ccnc(N)n4)cc3)c3ccccc23)c1`: the mitochondrial superoxide is 1.67 ± 0.046.

With `Cc1ccc(S(=O)(=O)C=CC#N)cc1`, the mitochondrial superoxide stood at 1.34 ± 0.095.

The compound `CN1CCN(c2ccc3nc(-c4c(N)c5c(F)cccc5[nH]c4=O)[nH]c3c2)CC1` [Dovitinib (TKI-258, CHIR-258)] registered a mitochondrial superoxide of 1.91 ± 0.073.

The compound `CN(C)Cc1cccc(N=C(c2ccccc2)c2c(O)[nH]c3cc(C(=O)N(C)C)ccc23)c1` had a mitochondrial superoxide of 1.31 ± 0.037.

Take `CC(C)(C)c1cc(NC(=O)Nc2ccc(-c3cn4c(n3)sc3cc(OCCN5CCOCC5)ccc34)cc2)no1` [Quizartinib (AC220)]: the mitochondrial superoxide is 1.31 ± 0.042.

Take `COc1cc2c(Nc3ccc(NC(=O)c4ccccc4)cc3)ncnc2cc1OCCCN1CCOCC1`: the mitochondrial superoxide is 1.52 ± 0.037.

On to `Cc1ccc(F)c(NC(=O)Nc2ccc(-c3cccc4[nH]nc(N)c34)cc2)c1` [Linifanib (ABT-869)], for which the mitochondrial superoxide was found to be 1.83 ± 0.067.

`Cc1c(C(=O)N2CCOc3ccc(-c4ccc(N)nc4)cc3C2)ccc(S(C)(=O)=O)c1F` had a mitochondrial superoxide of 1.32 ± 0.059.

For the compound `COc1cccc2cc(-c3nc([C@H]4CC[C@H](C(=O)O)CC4)n4ncnc(N)c34)[nH]c12`, the mitochondrial superoxide is 1.52 ± 0.017.

Compound `CO[C@H]1C[C@@H]2CC[C@@H](C)[C@@](O)(O2)C(=O)C(=O)N2CCCC[C@H]2C(=O)O[C@H]([C@H](C)C[C@@H]2CC[C@@H](O)[C@H](OC)C2)CC(=O)[C@H](C)/C=C(\C)[C@@H](O)[C@@H](OC)C(=O)[C@H](C)C[C@H](C)/C=C/C=C/C=C/1C` [Rapamycin (Sirolimus)] registered a mitochondrial superoxide of 1.7 ± 0.033.

In turn, `CC(C)(C)Cn1c(N)nc2ccc(-c3[nH]c(C(C)(C)C)nc3-c3ccc(F)cc3)nc21` gave a mitochondrial superoxide of 1.33 ± 0.066.

Consider `CC1(C)CNc2cc(NC(=O)c3cccnc3NCc3ccncc3)ccc21` [Motesanib Diphosphate (AMG-706)], for which the mitochondrial superoxide is 1.71 ± 0.053.

Consider `O=C(NCCCNc1nc(Nc2cccc(NC(=O)N3CCCC3)c2)ncc1I)c1cccs1`, for which the mitochondrial superoxide was 1.13 ± 0.051.

As for `O=c1cc(N2CCOCC2)oc2c(-c3cccc4c3sc3ccccc34)cccc12`, the mitochondrial superoxide is 1.55 ± 0.042.

In turn, `C=CC(=O)Nc1cccc(Sc2nc(Nc3ccc(N4CCN(C)CC4)cc3)ncc2Cl)c1` had a mitochondrial superoxide of 1.26 ± 0.032.

Take `O=C(Nc1cccc(Nc2ncc(Br)c(NCCc3cnc[nH]3)n2)c1)N1CCCC1`: the mitochondrial superoxide came out at 1.16 ± 0.04.

`C[C@@H]1CN(CC(=O)Nc2ccc3c(c2)Cc2cccc(-c4cc(=O)cc(N5CCOCC5)o4)c2S3)C[C@H](C)O1` had a mitochondrial superoxide of 1.44 ± 0.015.

Compound `Cc1c(NC(=O)OC[C@@H]2COCCN2)cn2ncnc(Nc3ccc4c(cnn4Cc4cccc(F)c4)c3)c12` came in with a mitochondrial superoxide of 1.9 ± 0.045.

In turn, `CC(C)(C)c1nc(-c2cccc(NS(=O)(=O)c3c(F)cccc3F)c2F)c(-c2ccnc(N)n2)s1` registered a mitochondrial superoxide of 1.73 ± 0.12.

`CCn1c(N)c(C(=O)NC)c(=O)c2ccc(C#CC(C)(O)COC)nc21` (configuration not stated) yielded a mitochondrial superoxide of 1.33 ± 0.051.
